Compounds with a hit are over-represented: about 21% of the library has one in this group of screens.
Pf growth 96h – P. falciparum growth inhibition at 96 hours. Potency, µM (top dose mostly 28.7 µM), inactives show at the highest dose activity change, negative = inhibition, most hits filed as inhibitors. 320,000 tested, 6.9% active. P. falciparum luciferase reporter growth, 96 h; further: potency means the concentration at half of the fitted maximal effect; on the % scale 0 is the no-effect control and ±100 the full control effect
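96 h incubation, 37 C, 5% CO2, of luciferase-reporter P. falciparum-infected RBCs (2% hematocrit, 0.05% parasitemia final) with test compounds; endpoint luminescence.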
NS1 function inh – blocks influenza NS1 protein function; AID 2326; 270,000 tested, 0.4% active; Potency, µM (top dose mostly 46.1 µM), for the others: at the top dose activity, positive = more growth; calls by dose curve; further: potency means the concentration at half of the fitted maximal effect; actives are rising curves; nearly all actives have a fitted effect of over 50% in size
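A cell-based growth assay was used: compounds that relieve NS1-induced slow growth of budding yeast raise OD600. Assay medium was yeast nitrogen base with ammonium sulphate and -URA supplement, pH 6.0, with 2% galactose.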
Pf growth 48h – inhibits P. falciparum growth in the first generation, 48 h. P. falciparum luciferase growth in erythrocytes, 48 h. Potency, µM (titrated, usually from 28.7 µM), inactives show top-dose activity change, negative = inhibition, usual class: inhibitors. 310,000 tested, 5.9% active. AID 504832; further: potency means the concentration at half of the fitted maximal effect; on the % scale 0 is the no-effect control and ±100 the full control effect
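Luciferase-expressing parasites in RBCs, 2% Hct / 0.1% parasitemia final; RPMI 1640 + 0.5% Albumax; 37 C, 5% CO2, one generation; luminescence read-out, lower signal = inhibition.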
Cycloheximide cs – counter-screen for Shiga toxin inhibitors: cycloheximide protein synthesis inhibition; max response, %; cell reporter, cycloheximide protein synthesis inhibition counterscreen; 300,000 tested, 12% active; AID 2314; in the data active means max response mostly above about 13%, no sharp cut-off; inactive means mostly below about 14%; further: read at 38.3 µM for the half of the compounds with a filed dose; 0% is about no effect
Shiga toxin inh – Shiga toxin inhibition; Vero cells, Shiga toxin protein synthesis inhibition reporter; inhibition, % at 38.7 µM; 290,000 tested, 9.2% active; AID 2315; in the data active means inhibition mostly above about 28%, no sharp cut-off; inactive means mostly below about 43%; further: 0% is about no effect
An asterisk follows results filed as active; i = inactive; ? = inconclusive; nt = not tested or not shown; + = active, no number; [ ] = another dose, or the depositor's remark. Unless noted, the call rests on the fitted dose curve; in most records, active means well fitted inhibition curve with a large enough effect; inconclusive means small, poorly fitted or top-dose-only effect, or another doubt; inactive means no such curve, though single readings can be large or run the other way.

SMILES | Pf growth 96h | NS1 function inh | Pf growth 48h | Cycloheximide cs | Shiga toxin inh
CCOc1ccc(N2C(=O)CC(N(Cc3ccco3)C(C)=O)C2=O)cc1 (stereo unspecified) | ? | 3.5% | 16.8% | 0.5 | -1.6
COc1ccc(N2CCN(C(=O)c3cc4c(s3)-c3ccccc3OC4)CC2)cc1 | 237.2% | 2.7% | 6.8% | 0.7 | 26.1
O=C(NCCc1ccccc1)C1CC(=O)N(C2CCCC2)C1 (stereo unspecified) | 25.8% | 6.9% | -17.4% | -0.7 | -7.4
Cc1ccc(NC(=O)C[n+]2ccccc2)cc1C | 9.28µM* | 19.1% | 13.9% | -1.5 | 7.4
CCOc1cccc2cc(-c3nc4ccc(C(=O)O)cc4[nH]3)c(=O)oc12 | 316.7% | nt | 127.8% | nt | nt
Nc1ccc(C(=O)N/N=C/c2c[nH]c3ccccc23)cc1 | 50.1% | -2.3% | 13.3% | 29.2* | 50.8
O=C(N/N=C\c1ccc(Cl)cc1)c1sccc1-n1cccc1 | ? | -10.6% | 1.2% | 32.5* | 70.3*
CC(=O)c1ccc(NC2=C(N3CCOCC3)C(=O)c3ccccc3C2=O)cc1 | 0.522µM* | -7.0% | 0.828µM* | -4.6 | 20.8
Cc1ccccc1C(=O)NNc1ccc(-c2csnn2)cc1 | 13.2% | -34.9% | 1.85µM* | 1.6 | 5.1
O=C(CN1C(=O)C2C3C=CC(C4CC34)C2C1=O)Nc1cnc2ccccc2c1 (stereo unspecified) | 26.8% | -4.2% | -6.4% | 13.5 | 36.4
Cc1ccc(-n2c(C)cc(C=C(C#N)C#N)c2C)cc1 | ? | -3.4% | ? | 14.6 | 33.3
Cc1nn(CC(=O)N2CCN(c3cccc(C(F)(F)F)c3)CC2)c(=O)c2cccn12 | 0.2% | 7.9% | 28.5% | 5.8 | 1.3
CCOc1ncccc1C(=O)N1CCCSC1=Nc1ccc(C(C)=O)cc1 | ? | 20.6% | ? | -5.3 | 11.4
O=C(c1cc2nc(-c3ccc(Cl)cc3)cc(C(F)(F)F)n2n1)N1CCOCC1 | 10.4µM* | -2.5% | 4.1% | 8.7 | -11.0
Cc1cc(C)nc(NC(=O)c2ccc(C)c([N+](=O)[O-])c2)n1 | 49.4% | 6.2% | 46.6% | 2.2 | -8.8
CCCN(CCC)c1ccc(/C=C/c2ccc3cc(OCC)ccc3n2)cc1 | -26.9% | 8.3% | ? | 33.6* | 70.9*
CC1(C)Nc2ccccc2C(=O)N1c1ccccc1 | -21.8% | -12.1% | -13.1% | 18.5* | nt
Cc1ccc(OC(=O)c2cccc(S(=O)(=O)N3CCCC3)c2)c(-n2nc3ccccc3n2)c1 | -42.7% | ? | 231.4% | 68.9* | +
COc1cc(OC)cc(C(=O)N2CCCC(c3nc(-c4ccc(C)o4)no3)C2)c1 (stereo unspecified) | 13.6% | -3.7% | -8.6% | 1.4 | -1.6
Cn1/c(=N/NC(=O)c2ccccc2Br)sc2ccccc21 | 146.9% | nt | 57.5% | 36.5* | 87.4*
CCCC(=O)Nc1ccc2c(c1)nc(CN1CCN(C(=O)OCC)CC1)n2CC | -12.8% | -3.2% | ? | 6.4 | -4.7
Cc1ccc(Oc2ccc(Cl)cc2NC(=O)c2cnccn2)cc1 | nt | 0.1% | ? | 5.0 | 19.0
COc1cc(NC(=O)C2CC(=O)N(Cc3ccco3)C2)c(OC)cc1Cl (stereo unspecified) | 29.4% | nt | 19.3% | nt | nt
CC(=O)c1ccc(OCC(=O)NCC(c2ccco2)N2CCCCC2)cc1 (stereo unspecified) | 4.8% | nt | -4.0% | 10.5 | 25.5
CCCOc1ccc(-c2nnn(CC(=O)OCC)n2)cc1 | 1.7% | -69.8% | 40.0% | 20.2* | 44.1
SMILES | Pf growth 96h | NS1 function inh | Pf growth 48h | Cycloheximide cs | Shiga toxin inh
CCN(CC)S(=O)(=O)c1ccc(Br)c(OC)c1 | 10.5%[5.75 µM] | -11.6% | -11.8% | -3.3 | -2.3
CCCc1cc(C(=O)NC2CCCN(Cc3ccccc3F)C2)no1 (stereo unspecified) | 10.4µM* | -5.0% | -14.8% | -2.2 | -4.3
Cn1cc(Cl)c(C(=O)NNC(=S)NC2CCCCC2)n1 | 2.9% | -2.5% | 18.7% | 23.0* | 54.0*
COc1ccc(-n2c(C)cc(-c3csc(NC(=O)c4ccc(S(=O)(=O)N(C)C)cc4)n3)c2C)cc1 | 11.7µM* | 5.1% | ? | -2.3 | -2.6
COc1ccc(NC(=O)CN(C)C(=O)c2csc3c2CCCC3)cc1 | 22.9% | nt | -1.2% | nt | nt
CSc1cccc(NC(=O)CCc2ccccc2)c1 | 27.3% | nt | 9.6% | 18.3* | 50.1*
CC(C)C(C)NC(=O)COC(=O)c1cccc(C(=O)OCC(=O)NC(C)C(C)C)n1 (stereo unspecified) | 6.3% | 2.5% | 5.0% | -2.9 | -4.7
O=C(Sc1cccc2cccnc12)c1ccc(F)cc1 | ? | nt | 6.57µM* | 10.1 | 28.2
O=[N+]([O-])c1ccc(Oc2cnc3ccccc3n2)cc1 | 34.6% | nt | 27.5% | 30.3 | 83.7
CC(C)(C)OC(=O)[C@H](Cc1ccccc1)NC(=O)c1nc[nH]c1C(=O)N1CCN(C(=O)OC(C)(C)C)CC1 | 9.28µM* | -10.2% | ? | -3.7 | -8.6
O=C(N/N=C/c1cc(O)ccc1Br)c1cccnc1 | 5.8% | -50.9% | 13.1µM* | -2.6 | 1.5
CCOc1ccc(CN2CCN(CC3=Cc4cccc(OC)c4OC3)CC2CCO)cc1 (stereo unspecified) | ? | -1.2% | 10.4µM* | -3.1 | -25.7
Cc1ccc(S(=O)(=O)NCc2csc(C)n2)cc1 | ? | 0.0% | 2.5% | -3.0 | -4.3
CCOC(=O)c1sc(-c2ccc(Cl)cc2)nc1O | ? | -60.1% | ? | -1.2 | -14.0
COc1ccc(C2CC(=O)C3=C(C2)Nc2ccccc2NC3c2coc3ccccc3c2=O)cc1OC (stereo unspecified) | -19.0% | 20.3% | 7.38µM* | 0.5 | -12.7
CCOc1ccc(/C=N/NC(=O)Cc2cccs2)cc1 | 24.2% | -0.5% | 49.1% | 43.7* | 91.1*
Cc1nn2c(COc3ccc(NC(=O)C(C)C)cc3)nnc2c2ccccc12 | 37.3% | nt | ? | 6.3 | 12.1
O=[N+]([O-])c1cccc(N2Cc3ccccc3C2)c1 | 61.4% | 1.7% | 46.7% | 12.8 | 38.8
Clc1ccc(Oc2cnc3ccccc3n2)cc1 | 53.7% | 9.3% | -8.5% | 20.5* | 32.9*
Cc1ccccc1COC(=O)c1cc([N+](=O)[O-])ccc1N1CCOCC1 | ? | -0.6% | -18.1% | -2.6 | -12.5
COc1ccc(OCc2nnc(SCC(=O)N3CCCc4ccccc43)n2-c2ccc(C)cc2)cc1 | nt | 13.7% | 11.7µM* | 6.4 | -18.0
CCOC(=O)c1c(C)[nH]c(C(=O)OCC(=O)N2CCN(S(=O)(=O)c3ccc(C)cc3C)CC2)c1C | 7.38µM* | nt | 14.7µM* | nt | nt
O=[n+]1c2c(n([O-])c3c1CCCC3)CCCCC2 | 15.7% | 11.0% | nt | -2.0 | -11.0

Screens (PubChem)
